PI5P4Ka inh = blocks human PI5P4K alpha kinase activity | P48426 | PI5P4Kalpha enzyme, ADP-Glo luminescence, 60 min; hits give low values | max response, % | 330,000 tested, 1.2% active; active = max response of -50% or lower; inconclusive = between -30% and -50%; inactive = -30% or higher; note: value at the top dose of about 77 µM
Target sequence (P48426 whole entry, looked up): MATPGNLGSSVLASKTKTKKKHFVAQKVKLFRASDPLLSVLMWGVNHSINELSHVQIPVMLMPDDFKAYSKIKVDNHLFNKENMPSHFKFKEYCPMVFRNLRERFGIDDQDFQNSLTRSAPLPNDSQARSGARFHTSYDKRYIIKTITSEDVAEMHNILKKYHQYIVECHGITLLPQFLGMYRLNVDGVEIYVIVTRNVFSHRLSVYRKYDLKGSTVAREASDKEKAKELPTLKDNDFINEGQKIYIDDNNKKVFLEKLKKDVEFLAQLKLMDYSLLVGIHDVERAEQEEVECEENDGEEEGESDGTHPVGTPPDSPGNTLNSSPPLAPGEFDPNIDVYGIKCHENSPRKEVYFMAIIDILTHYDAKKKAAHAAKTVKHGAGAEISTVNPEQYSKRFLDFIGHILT
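Controls without substrate or without enzyme flank wells where PI5P4Kalpha converts substrate using 5 microM ATP (final). Incubation lasts 60 minutes at room temperature; ADP formed is read by ADP-Glo luminescence.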
G9a block = G9a (human) methyltransferase inhibition; AID 504332; Potency, µM (highest dose often 102 µM), actives largely listed as inhibitors; G9a H3K9 monomethylation, AlphaScreen, 2 h; 350,000 tested, 8.8% active; note: nearly all actives have a fitted effect of over 75% in size
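Quantitative HTS format: methyltransferase activity on a biotin-tagged H3K9 peptide is measured by AlphaScreen, using a rabbit anti-monomethyl-H3K9 antibody with streptavidin donor and anti-IgG acceptor beads. Final levels are 20 nM enzyme, 500 nM peptide, 20 uM SAM; 2 h RT.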
BAZ2B inh = BAZ2B (human) inhibition; AlphaScreen BAZ2B-H3K14Ac peptide displacement; Potency, µM (doses to about 114 µM), usual class: inhibitors; 360,000 tested, 4.4% active; AID 504333; note: nearly all actives have a fitted effect of over 60% in size
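AlphaScreen displacement of biotin-H3(5-23)K14Ac peptide (50 nM final) from BAZ2B (50 nM final) in PBS pH 7.4, 0.01% Tween-20; complex preformed 30 min RT, then compounds (top 110 uM) 30 min RT, beads 20 min dark.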
JMJD2A Tudor inh = JMJD2A Tudor domain (human) inhibition; O75164; AlphaScreen JMJD2A-Tudor / H3K4me3 peptide binding; Potency, µM (highest dose often 114 µM), usual class: inhibitors; 390,000 tested, 4.4% active; AID 504339; note: nearly all actives have a fitted effect of over 50% in size
L3MBTL1 inh = inhibitors of human L3MBTL1; Q9Y468; AlphaScreen L3MBTL1–H3K9me1 peptide binding; Potency, µM (series often up to 57.1 µM), most hits filed as inhibitors; 230,000 tested, 0.66% active; note: nearly all actives have a fitted effect of over 60% in size
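AlphaScreen proximity signal between nickel-chelate acceptor and streptavidin donor beads (final 10 ug/mL) reports binding of 50 nM L3MBTL1 to 75 nM biotin-H3 K9me1 peptide; complex incubated with compounds 30 min at room temperature; cefsulodin titration as control.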
HP1b chromo inh = blocks HP1-beta chromodomain binding to methylated histone tails; P83916; AlphaScreen HP1-beta / biotin-H3K9me3 peptide binding; Potency, µM (highest dose often 114 µM), usual class: inhibitors; 390,000 tested, 0.56% active; AID 540317; note: nearly all actives have a fitted effect of over 70% in size
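Compound inhibition of the preformed complex between 50 nM HP1-beta and 50 nM biotinylated H3K9me3 peptide was read by AlphaScreen. Buffer was PBS pH 7.4 with 0.01% Tween-20. Incubations ran 30 min at room temperature, with 10 ug/mL donor/acceptor beads.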
Large screens that a line does not name were inactive. Compounds with a hit are over-represented: about 11% of the library has one in this group of screens. Unless noted, calls come from the whole dose curve; as a rule, active = well fitted inhibition curve with a large enough effect; inconclusive = small, poorly fitted or top-dose-only effect; inactive = no such curve, though single readings can be large or run the other way.

CCSc1nnc(NC(=O)c2nc3nc(C)cc(C)n3n2)s1	JMJD2A Tudor inh 16µM (no result: L3MBTL1 inh)
CCn1c2c(c(=O)n3ncc(C(=O)Nc4cccc(Cl)c4C)c13)CN(Cc1ccc(OC)cc1)CC2	G9a block 14µM, JMJD2A Tudor inh inconclusive (no result: PI5P4Ka inh, L3MBTL1 inh)
COc1ccc(C(=O)Nc2ccc(N3CCN(C)CC3)cc2)cc1OC	none (no result: G9a block)
CCCn1ccc2c(OCC(=O)Nc3ccccc3C(=O)OCC)cccc2c1=O	none (no result: PI5P4Ka inh, L3MBTL1 inh)
Cc1ccc(S(=O)(=O)Nc2nc(C)c(C)s2)cc1	G9a block 22µM (no result: L3MBTL1 inh)
COC(=O)C1Sc2[nH]c(=O)sc2C(c2ccc(Cl)cc2)C1C(=O)OC (centres undefined)	G9a block inconclusive, BAZ2B inh inconclusive, JMJD2A Tudor inh inconclusive
O=C(CC1C(=O)NCCN1Cc1cccc(F)c1F)NCCCC1CCCC1 (centres undefined)	G9a block 50.1µM (no result: L3MBTL1 inh)
OCC1O[C@H]([S-])[C@H](O)[C@@H](O)[C@@H]1O.[Au+] (some centres undefined)	G9a block 0.21µM (no result: PI5P4Ka inh, BAZ2B inh, JMJD2A Tudor inh, L3MBTL1 inh, HP1b chromo inh)
NS(=O)(=O)c1ccc(N/N=C/c2ccc(O)c(O)c2O)c([N+](=O)[O-])c1	PI5P4Ka inh -75.4, BAZ2B inh 35.5µM, JMJD2A Tudor inh 8.91µM, L3MBTL1 inh 2.82µM, HP1b chromo inh 12.6µM (no result: G9a block)
CCCCNc1nc(=S)[nH]c2cc(OC)c(OC)cc12	BAZ2B inh inconclusive, JMJD2A Tudor inh inconclusive (no result: L3MBTL1 inh)
COc1ccc2[nH]cc(CCNc3ncncc3-c3ccccc3C)c2c1	none (no result: PI5P4Ka inh, BAZ2B inh, JMJD2A Tudor inh, L3MBTL1 inh, HP1b chromo inh)
O=C(Nc1ccc(F)cc1)[C@H](CSCc1ccccc1)N1Cc2ccccc2C1=O	JMJD2A Tudor inh inconclusive (no result: PI5P4Ka inh, L3MBTL1 inh)
COc1ccc(Nc2nc3ccccc3c3nnc(C)n23)cc1Cl	none (no result: PI5P4Ka inh, L3MBTL1 inh)
Cc1cc2c(s1)c1cnn(Cc3c(F)c(F)c(C)c(F)c3F)c(=O)c1n2C	none (no result: PI5P4Ka inh, G9a block, BAZ2B inh, L3MBTL1 inh, HP1b chromo inh)
CCCc1ccc(O)c(N=Cc2cc(Br)cc(OCC)c2O)c1	G9a block 5.6µM, BAZ2B inh inconclusive, JMJD2A Tudor inh inconclusive (no result: L3MBTL1 inh)
COc1cc(/C=C2\SC(c3ccccc3)=NC2=O)cc(Cl)c1O	PI5P4Ka inh -99, BAZ2B inh 35µM, JMJD2A Tudor inh 6.3µM, L3MBTL1 inh inconclusive, HP1b chromo inh 13µM
COc1ccc(CN(C)C(=O)CNC(=O)Cc2cccc3ccccc23)c(OC)c1OC	none (no result: G9a block, L3MBTL1 inh)
c1ccc2c3c([nH]c2c1)[C@@H]1[C@H]2CC[C@H]([C@H]4CCCN[C@H]42)N1CC3	G9a block 10µM (no result: PI5P4Ka inh, BAZ2B inh, JMJD2A Tudor inh, L3MBTL1 inh, HP1b chromo inh)
Cc1cccc(NCc2ccc(N(C)C)cc2)n1	G9a block 50µM, BAZ2B inh 40µM, JMJD2A Tudor inh 50µM, L3MBTL1 inh inconclusive, HP1b chromo inh inconclusive
COc1cccc2c1cc1c(=O)n(CC(=O)N3CCN(c4ccccc4F)CC3)nc(C)n12	none (no result: PI5P4Ka inh, L3MBTL1 inh)
CCn1c(O)c(C(C#N)=C2N=c3ccccc3=N2)c2ccccc21	none (no result: PI5P4Ka inh)
CCC1(CC)NC(=O)N(CC(=O)NC(=O)NCc2ccccc2)C1=O	G9a block 32µM, HP1b chromo inh inconclusive (no result: L3MBTL1 inh)
CC(=O)Oc1cc2oc(=O)cc(C)c2cc1OC(C)=O	G9a block 0.501µM, BAZ2B inh 50.1µM (no result: PI5P4Ka inh)
COc1ccc(CN2CCN(C(=O)c3cccnc3)CC2)cc1Br	G9a block 18µM, BAZ2B inh 35µM, JMJD2A Tudor inh 3.2µM, HP1b chromo inh inconclusive (no result: PI5P4Ka inh)
CCOCc1nnc(NC(=O)c2cccc(OC)c2)s1	G9a block 50µM, BAZ2B inh inconclusive
CCOc1ccc(CC(=O)NCCS(=O)(=O)N2CCN(c3ccc(OC)cc3)CC2)cc1	none (no result: PI5P4Ka inh, L3MBTL1 inh)
COc1ccc(OC)c(NC(=O)C2C3CCC(C3=C(C)C)C2C(=O)O)c1 (centres undefined)	G9a block 8.9µM, JMJD2A Tudor inh inconclusive
CC1CCCC(C)N1C(=O)CSc1nc(N)cc(N)n1 (centres undefined)	JMJD2A Tudor inh inconclusive, HP1b chromo inh inconclusive (no result: L3MBTL1 inh)
CC(C)CC(=O)Nc1nc(=S)ss1	PI5P4Ka inh -53, G9a block 1.6µM, JMJD2A Tudor inh inconclusive, HP1b chromo inh inconclusive (no result: L3MBTL1 inh)
CCOc1cc(-c2sc(Nc3cc(C)ccc3OC)n[n+]2-c2ccccc2)ccc1OC	PI5P4Ka inh inconclusive, BAZ2B inh 56µM, JMJD2A Tudor inh 56µM
Cc1cc(C)cc(NC(=O)N2CCC(C(N)=O)(N3CCCCC3)CC2)c1	none (no result: PI5P4Ka inh, L3MBTL1 inh)
Cc1ccc(-n2c(CSc3nc(C)cc(C)n3)n[nH]c2=S)cc1	G9a block 3.98µM, JMJD2A Tudor inh 25.1µM
